PubChem BioAssay (Tox21)
Records with an inconclusive call do not appear. Unmarked numbers belong to inactive results. The source made the active and inactive calls. Calls follow the shape of the dose curve; as a rule, active = well fitted cell-killing curve with a large enough effect in the repeat runs; inconclusive = weak or mixed curves, or effect the other way; inactive = flat fitted curve, though single readings scatter.

Assay: cAMP Responsive Elements (CRE) small molecule antagonists, cell-based qHTS assay: qHTS cell viability counter screen (AID 2060913); also: nearly all actives have a fitted effect of over 40% in size
Conditions: CRE-bla HEK293T viability, CellTiter-Glo luminescence, 5 h; series mostly up to 92.4 µM; viability change, negative = cytotoxic: at the top concentration
Procedure, shortened: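 Viability of NKH477-stimulated (0.25 uM final) CRE-bla HEK293T cells is measured by CellTiter-Glo luminescence following 3 hrs compound exposure at 37 C.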
% is scaled to controls: 0 for no effect and ±100 for the full control effect; potency is read from the fitted curve at half-maximal effect.

Compound | viability change, negative = cytotoxic | Potency
CC1=CCC2C(C1)C2(C)C (stereo not given) | 6.87% | –
C#CC(C)(O)CC(C)C (stereo not given) | -17.2% | –
COc1cc2c(N3CCN(C(=O)Nc4ccc(OC(C)C)cc4)CC3)ncnc2cc1OCCCN1CCCCC1 | 6.11% [at 42.5 µM] | –
CC(=O)Nc1ccn(C2COC(COC(=O)c3ccccc3)O2)c(=O)n1 (stereo not given) | 0.85% [at 42.5 µM] | –
O=C(c1ccccc1)c1ccc(O)c(O)c1O | – | inactive
CCCCc1nc2cccnc2n1Cc1ccc(-c2ccccc2-c2nnn[nH]2)cc1 | 10.8% | –
CC(=O)c1ccccc1 | – | inactive
Cc1cc(=O)c2c(O)c3c(O)cc(=O)c4c3c3c(cc(O)c1c23)C(C)(C)C=4O | -18.2% [at 18.9 µM] | –
CN(C)CCN(C)CCN(C)C | 3.24% | –
COc1ccc(C(=O)NCc2ccc(OCCN(C)C)cc2)cc1OC | 3.79% [at 42.5 µM] | –
CN1C(C)(C)CCCC1(C)C | -2.14% [at 42.5 µM] | –
CC(=O)Oc1ccccc1C(=O)Nc1ncc([N+](=O)[O-])s1 | – | 7.5 µM (active)
CC(C)c1nnc2ccc(-c3ocnc3-c3cc(F)ccc3F)cn12 | -3.63% | –
c1c[nH]cn1 | – | inactive
Cc1cccc(C)c1NC(=O)CN(CC(=O)O)CC(=O)O | 0.362% [at 42.5 µM] | –
CO[C@H]1C=CO[C@@]2(C)Oc3c(C)c(O)c4c(O)c(c(/C=N/N5CCN(C)CC5)c(O)c4c3C2=O)NC(=O)/C(C)=C\C=C[C@H](C)[C@H](O)[C@@H](C)[C@@H](O)[C@@H](C)[C@H](OC(C)=O)[C@@H]1C | – | inactive
NC1CCN(c2cccc(Cl)n2)CC1 | 0.651% [at 42.5 µM] | –
COc1ccc(C(=O)/C(Br)=C\C(=O)O)cc1 | 10.4% | –
CCN(CC)CCNC(=O)c1cc(S(C)(=O)=O)ccc1OC | 5.28% [at 42.5 µM] | –
Cc1cccc(O)c1C | – | inactive

Compound | viability change, negative = cytotoxic | Potency
CC(C)(O)c1ccccc1CC[C@@H](SCC1(CC(=O)O)CC1)c1cccc(/C=C/c2ccc3ccc(Cl)cc3n2)c1 | 2.55% [at 42.5 µM] | –
CC1=C(CC=O)C(C)(C)CCC1 | 2.03% | –
Oc1ccc(-c2ccc(O)cc2)cc1 | 15.4% | –
Nc1cccc2c(N)cccc12 | 17.8% | –
COC(=O)c1c(Cl)c(Cl)c(C(=O)OC)c(Cl)c1Cl | – | inactive
CC=O | – | 63.9 µM (active)
C=CC(=O)N1CCOCC1 | -5.76% | –
COC(=O)c1cc(Cl)ccc1[N+](=O)[O-] | 0.363% | –
On1nnc2ccccc21 | -4.02% | –
CCCCCCCOC(=O)c1ccc(O)cc1 | – | inactive
Cc1ncc([N+](=O)[O-])n1CCO | – | inactive
CCCCCCCCCCCCCCNCCO | -1.28% [at 42.5 µM] | –
CC(C=O)c1ccccc1 (stereo not given) | 3.37% | –
CN1[C@@H]2CC[C@@H]1CC(OC(=O)C(CO)c1ccccc1)C2 (stereo not given in full) | 1.31% [at 42.5 µM] | –
CCC(=O)OC/C=C(\C)CCC=C(C)C | -1.42% | –
COc1cc(C(=O)NCc2ccc(OCCN(C)C)cc2)cc(OC)c1OC | -1.18% [at 42.5 µM] | –
CC(C)CC(C)(N)C#N (stereo not given) | -8.44% | –
CCCN(CCc1cccs1)[C@H]1CCc2c(O)cccc2C1 | -4.7% [at 42.5 µM] | –
C=C(C)C(=O)O[C@H]1C[C@@H]2CC[C@@]1(C)C2(C)C | 3.34% | –
CCCC[N+](C)(CCCC)CCCC | -0.253% | –
